# Screening data: PubChem BioAssay, National Center for Advancing Translational Sciences (NCATS)
# Cruzain inh noDet: blocks cruzain activity in detergent-free assay; P25779; purified cruzain, Z-FR-AMC fluorescence, no detergent; Potency, µM, inactives show max response, negative = inhibition, hits mostly inhibitors; actives 2.3% (n = 200,000);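 further: plate controls were enzyme without inhibitor for no effect and buffer without enzyme for full effect; nearly all actives have a fitted effect of over 40% in size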
# Target sequence (P25779 123-467 limits assumed): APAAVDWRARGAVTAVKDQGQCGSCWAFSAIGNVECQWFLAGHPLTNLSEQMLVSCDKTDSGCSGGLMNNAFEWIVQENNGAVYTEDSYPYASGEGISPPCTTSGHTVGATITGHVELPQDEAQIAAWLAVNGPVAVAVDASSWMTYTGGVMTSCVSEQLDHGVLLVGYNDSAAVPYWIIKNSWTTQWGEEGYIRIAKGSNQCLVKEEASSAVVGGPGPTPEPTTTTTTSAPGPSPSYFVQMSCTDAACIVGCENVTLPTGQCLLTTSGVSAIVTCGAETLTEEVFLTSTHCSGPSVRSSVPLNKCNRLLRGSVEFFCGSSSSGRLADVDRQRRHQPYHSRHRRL
#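 Detergent-free condition (0.00005% Triton X-100) in acetate buffer pH 5.5 with DTT. 1.5 nM enzyme and compound were pre-mixed 15 min, then 2 uM Z-FR-AMC substrate added; reaction progress from fluorescence change between first and third reads (60 s).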
# Cruzain Triton: inhibitors of Trypanosoma cruzi cruzain with detergent; P25779; purified cruzain, Z-FR-AMC fluorescence, 0.01% Triton; Potency, µM, for the others: max response, negative = inhibition, most hits filed as inhibitors; actives 0.43% (n = 200,000);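 further: plate controls were neutral wells for no effect and buffer without enzyme for full effect; nearly all actives have a fitted effect of over 40% in size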
#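 Cruzain (1.5 nM) preincubated 15 min at RT with compound in 100 mM sodium acetate pH 5.5, 5 mM DTT, 0.01% Triton X-100. Reaction started with 2 uM Z-FR-AMC; AMC fluorescence (ex 360/em 450 nm) change over 60 s gave rate.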
# Numbers without * were called inactive; ? = inconclusive; ! = a repeat was not active. An excerpt weighted towards active compounds, which were near 2.6% of everything screened. The call rests on the fitted dose curve; in most records, active means well fitted curve in the direction sought with a large enough effect; inconclusive means small, poorly fitted or top-dose-only effect, or another doubt; inactive means no such curve, though single readings can be large; an effect the other way counts as inactive or inconclusive. Potency means the concentration at half of the fitted maximal effect.
SMILES,Cruzain inh noDet,Cruzain Triton
CCN(CC)c1ccc(-c2nn3c(-c4n[nH]c5c4CCC5)nnc3s2)cc1,0.5%,-1.5%
COc1ccc(-c2nc(NC(=O)c3ccc(OCC(=O)N4CCOCC4)c(OC)c3)sc2C)cc1,?,-9.8%
COc1ccc(CCNC(=O)c2ccc(Cn3c(SCc4ccccc4)nc4cccnc43)cc2)cc1,3.8%,-8.4%
Cc1cc(C)n(CC(O)Cn2c3ccccc3c3ccccc32)c(=O)n1 (configuration not stated),?,0.7%
OCCN(CCO)c1ncnc2c1sc1nc(N3CCOCC3)c3c(c12)CCCC3,?,-11.3%
Cc1cccc(NC(=O)/C(C#N)=C/c2cn(CC(=O)NCc3ccco3)c3ccccc23)c1,10µM*,-3.3%
COc1cccc(C2=CC(c3ccccc3F)n3ncc(C(=O)Nc4ccc(F)cc4)c3N2)c1 (configuration not stated),-26.1%,-3.3%
CCC(C)c1ccc(OCC(=O)O)cc1 (configuration not stated),-2.1%,2.8%
C[C@@H]1C(c2ccccc2)=NN(c2ccc(Br)cc2)[C@H]1C(=O)N1CCOC1=O,?,-1.5%
NC(N)=NC(N)=Nc1ccc(S(N)(=O)=O)cc1,-0.5%,-0.2%
COc1ccc(C2CC(c3ccccc3)=NN2C(=O)COC(=O)c2cccnc2Cl)cc1 (configuration not stated),16.2%,-7.4%
CCOC(=O)c1cc2c(=O)n3ccccc3nc2n(Cc2ccco2)c1=NC(=O)c1cccc(C)c1,-0.6%,-12.4%
COc1ccc2cc(C(=O)NCc3ccc4c(c3)CCN4C(=O)c3ccc(C)cc3)[nH]c2c1,12.6µM*,-1.6%
COc1ccc(OC)c(CNC(=O)c2ccc3c(c2)c(C)c(C)n3C)c1,?,-1.8%
CCCCCCN(CCCCCC)C(=O)Cc1c(-c2ccc(F)cc2)[nH]c2ccccc12,31.6µM*,-9.0%
N#C/C(=C\N1CCN(Cc2ccc3c(c2)OCO3)CC1)c1nc2ccccc2s1,31.6µM*,-3.9%
Cc1ccc(-n2c3c(c(=O)[nH]c2=O)C(NC(=O)C(C)(C)C)(C(F)(F)F)C(=O)N3)cc1 (configuration not stated),10.1%,-1.0%
CNC(=S)N/N=C/c1cn(CCOc2ccccc2OC)c2ccccc12,31.6µM*,-23.2%
NC(N)=Nc1nc(CSCC/C(N)=N/S(N)(=O)=O)cs1,10µM*!,-14.1%
CCN(CC)c1nc(SCC(=O)O)nc(N(CC)CC)n1,-1.6%,3.4%
Cc1ccc2c(Cl)c(C(=O)Nc3ccc4c(c3)OCO4)sc2c1,20µM*,-3.0%
COc1ccc(C2CC(c3ccccc3)=NN2C(=O)COC(=O)c2cccnc2)cc1 (configuration not stated),15.8µM*,-7.7%
Cc1ccc2nc(-c3ccc(NC(=O)COc4ccc(Cl)c(C)c4)cc3)sc2c1,13.5%,-6.0%
COc1ccc(OCCn2cc(/C=N/NC(=O)c3ccncc3)c3ccccc32)cc1,?,-8.1%
CCc1nnc2c(NCc3ccccc3OC)nc3ccccc3n12,6.3%,-0.5%
SMILES,Cruzain inh noDet,Cruzain Triton
O=C(NCc1ccc(Cl)cc1)c1ccc(Cn2cc(C(F)(F)F)ccc2=O)cc1,5.3%,-7.8%
CNc1oc(/C=C/c2ccccc2)nc1C#N,?,25.1µM*
CCc1ccc(OCc2nnc(SCC(=O)Nc3cccc(C(=O)N4CCOCC4)c3)o2)cc1,?,-3.1%
C/C(=N\NC(=O)c1cc(Cl)ccc1O)c1ccc(Br)s1,10µM*,-5.8%
CNc1oc(-c2ccccc2)nc1C#N,29.5%,-9.1%
O=c1cc(O)cc(/C=C/c2ccc(O)c(O)c2)o1,-7.4%,-4.2%
O=C(CSc1nnc(NC(=O)c2ccccc2Cl)s1)Nc1ccc2c(c1)oc1ccccc12,3.98µM*,-8.1%
Cc1cc(OCC(=O)Nc2ccc(N3CCN(C(=O)c4ccco4)CC3)cc2)cc(C)c1Cl,0.8%,-0.3%
COc1ccc(Cl)cc1N1Cc2ccccc2C1,25.1µM*,-4.0%
Cc1ccccc1Nc1oc(-c2ccccc2)nc1-c1ccccc1F,-12.1%,-2.0%
N#C/C(=C/c1cn(Cc2ccccc2Cl)c2ccccc12)C(=O)Nc1cccc(Cl)c1,3.16µM*,-1.6%
O=C(CN1C(=O)C2(SCC(=O)N2c2cccc(Cl)c2)c2ccccc21)NC1CCCCC1 (configuration not stated),-10.2%,-4.0%
Nc1c(C(=O)Nc2ccccc2Br)sc2nc(-c3cccs3)ccc12,20µM*,-7.9%
COc1ccc(-c2csc3ncnc(Nc4cc(OC)cc(OC)c4)c23)cc1,36.6%,4.9%
COc1ccc(Br)c2c1-c1nc(NC(=O)c3ccc(F)cc3)sc1C2,-5.1%,-3.6%
Cc1ccc(S(=O)(=O)Nc2nc3ccccc3nc2NCc2ccco2)cc1,?,-8.8%
COc1cccc(Cn2cnc3c(NS(=O)(=O)c4ccc(Cl)cc4Cl)c(C)c(C)cc32)c1,31.6µM*,2.1%
CC(C)(C)OC(=O)N[C@@H](Cc1ccccc1)c1nnc(S(=O)(=O)Cc2cccc(F)c2)o1,20µM*,12.6µM*
COc1ccc(S(=O)(=O)c2c(O)c3ccc(C(=O)NCc4ccc(F)cc4)cc3[nH]c2=O)cc1,?,1.2%
CCCN(CCC)c1nc(N)nc(-c2cc(Cl)ccc2OC)n1,?,-4.7%
COc1ccc(COc2cc(-c3cccc(OC)c3)nc3ccc(NC(C)=O)cc23)cc1,?,1.1%
Cc1cccc(N2CCN(C(=O)C3CCN(Cc4nc(-c5ccc(Cl)cc5)oc4C)CC3)CC2)c1C,-0.1%,0.9%
COCc1cc(Sc2ccc(Cl)cc2)nc(-c2ccccc2)n1,-6.4%,0.0%
O=[N+]([O-])c1cccc(S(=O)(=O)c2ccc(N3CCCCC3)c([N+](=O)[O-])c2)c1,?,-6.8%
Cc1cccc(Cn2c(CNS(=O)(=O)c3ccc4c(c3)CCCC4)nc3cccnc32)c1,0.0%,-2.9%
SMILES,Cruzain inh noDet,Cruzain Triton
CCCCOC(=O)CCn1[nH]c(=O)c2ccccc2c1=O,-5.0%,-3.2%
Cc1ccc(C)c2nc3sc(C(=O)N4CCCc5ccccc54)c(N)c3cc12,3.4%,4.6%
Nc1c(C(=O)NCCCc2ccccc2)c2nc3ccccc3nc2n1Cc1cccs1,6.31µM*,5.8%
COc1ccccc1C(=O)NCC(=O)OCc1ccc(Br)cc1,-11.1%,-19.2%
Cc1ccc(C)c(-c2ccc(C(=O)O)o2)c1,3.7%,8.0%
COc1ccc(/C=C2/SC(=S)N(n3c(C)ccc3C)C2=O)cc1,25.1µM*,-5.4%
CCC(=O)N1c2ccccc2CC1C(=O)NCc1cccc(C)c1 (configuration not stated),3.2%,1.1%
O=C(CNC(=O)/C(=C\c1ccc(F)cc1)NC(=O)c1ccccc1)OCc1ccccc1,?,17.8µM*
O=C(Nc1cccc(C(F)(F)F)c1)Nc1ccc(N2CCCC2)c(S(=O)(=O)Nc2ccccc2Cl)c1,6.31µM*,-0.1%
Cc1nn(Cc2c(F)c(F)c(F)c(F)c2F)c(C)c1NC(=O)c1cccc(COc2ccc(Cl)cc2)c1,-12.6%,2.8%
Nc1c(C(=O)Nc2ccc(F)c(F)c2)sc2nc(-c3ccncc3)ccc12,-3.2%,-3.4%
